From PubChem BioAssay AID1875 (Broad Institute, 2009)
About 65 (0.02%) of roughly 300,000 compounds were called active. The sample as a whole holds a higher share of actives than the screen did. Values without a mark were called inactive.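 How the source made its calls: active means lowest replicate activity score at least 50, where 100 means six control SD above control mean; inconclusive means lowest score under 50 but half or more replicates reach 50; inactive means the rest.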

Assay: polyadenylation inhibitors in yeast reporter cells, primary screen, luminescence, S. cerevisiae (AID 1875);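 further: yeast exposed to compound for 9 h at 30 °C; higher score means more reporter readthrough which indicates perturbed polyadenylation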
Details: S. cerevisiae SKY197-pL101 polyadenylation reporter, beta-gal luminescence; at 12 µM; hits give high values; efflux-impaired pdr1/pdr3 knockout yeast; score 100 = 6 SD above DMSO

Structure (SMILES) | activity score
COc1ccc(N2CCN(CCNC(=O)Nc3cc(Cl)ccc3Cl)CC2)cc1 | -1.83%
CC(C)(C)C(=O)NC1CC2CCCC(C1)N2C(=O)Nc1ccccc1F (centres undefined) | 0.739%
COc1cccc(NC(=O)Cn2c3ccc(F)cc3c3nc4n(c(=O)c32)CCS4)c1 | -13.2%
COC(=O)Nc1ccc(S(=O)(=O)N(C)CC(F)(F)C(F)F)cc1 | 3.96%
CCOc1ccccc1N1C(=O)CC(Sc2nccc(C)n2)C1=O (centres undefined) | 13.3%
CC(C)c1ccc(NC(=O)[C@@H](NC(=O)N2CC(=O)Nc3ccccc32)C(C)C)cc1 | 8.86%
COc1ccc(-c2nn(-c3ccccc3)cc2CN2CCCO2)c(F)c1 | 0.939%
Cn1c(N)c(C(=O)COC(=O)/C=C/c2ccc(OC(F)F)cc2)c(=O)n(C)c1=O | 0.664%
COc1ccc(NC(=O)c2cccc(Cl)c2)c[n+]1[O-] | 10.9%
Cn1ncc(N2CCN(S(=O)(=O)c3ccc(Br)cc3)CC2)c(Cl)c1=O | 13.7%
COC(=O)C(=Nc1ccccc1)/C(C(=O)C(=O)N(C)c1ccccc1)=C(\O)c1ccc(Cl)cc1 | 3.12%
CC(=O)N1C(=O)/C(=C2\SC(=S)N(NC(=O)c3ccc(O)cc3)C2=O)c2ccccc21 | -6.71%
O=[N+]([O-])c1cc(C(F)(F)F)ccc1NCCc1ccncc1 | -17.4%
Cc1ccc(N(Cc2cc(=O)[nH]c3ccccc23)C(=O)CCl)cc1 | 29.9%
Cc1ccc(C(=O)NC2CCCC(C)C2C)cc1S(=O)(=O)N1CCCCC1 (centres undefined) | 0.169%
COc1ccc([N+](=O)[O-])cc1N(CC(O)CN(CC(C)C)CC(C)C)S(=O)(=O)c1ccc(C)cc1 (centres undefined) | 12.6%
CS(=O)(=O)N(CC(=O)N1CCc2ccccc2C1)c1ccc(Br)cc1 | -7.16%
COC(=O)c1c(C)[nH]c(C(=O)/C=C/c2ccc(Cl)cc2)c1C | -2.04%
COc1cc(/C=C2/SC(=S)N(Cc3ccccc3)C2=O)cc(OC)c1O | 425% (active)
COc1cccc(NC(=O)CC(c2ccc(OC(C)C)cc2)c2ccccc2OC)c1 (centres undefined) | 10.2%
S=C(c1ccc(-c2ccccc2)o1)N1CCCCC1 | -23.1%
CC(C)(C)c1ccccc1NC(=O)CN1C(=O)NC2(CCCC2)C1=O | 9.67%
COc1ccc2c(c1)N(C)/C(=C1/SC(=S)N(NC(C)=O)C1=O)S2 | -0.22%

Structure (SMILES) | activity score
COc1cc(NC(=O)c2ccc(CNc3c(N4CCCC4)c(=O)c3=O)cc2)cc(OC)c1OC | 19.5%
Cc1ccc(NC(=O)CSCC(=O)Nc2sccc2C#N)cc1 | 11.2%
O=C(CCc1nnc(Cc2ccc3c(c2)OCO3)o1)NCCc1ccccc1Cl | 6.46%
Cc1cc(C)nc(NS(=O)(=O)c2ccc(N/C=C\C(=O)c3cccs3)cc2)n1 | -11%
CCCOc1ccc(-c2c(C(=O)N/N=C/c3ccco3)nnn2-c2nonc2N)cc1 | -8.58%
CCCCn1c(N)c(N(CCOC)C(=O)c2oc3ccc(OC)cc3c2C)c(=O)[nH]c1=O | -1.46%
O=C1OCC2=C1C(c1ccccc1)CC(=O)N2c1cccc(F)c1 (centres undefined) | 19.6%
O=C(CN1CCOCC1)Nc1c2c(nc3c1CCC3)CCC2 | 1.76%
Cc1nnc(SC(C)C(=O)Nc2ccc(S(=O)(=O)NC3CCCCC3)cc2)s1 (centres undefined) | -4.69%
O=C(COc1coc(CN2CCN(c3ccccc3)CC2)cc1=O)N1CCc2ccccc21 | -4.04%
Cc1cccc(N(C(=O)c2sc(C)nc2C)C(C(=O)NCC2CCCO2)c2ccccc2)c1 (centres undefined) | -7.81%
CC(=O)N1CCN(c2ccc(NCc3ccc(C(C)C)cc3)cc2)CC1 | 11.3%
CN(CCOc1ccccc1)Cc1nc2cc(Cl)ccc2c(=O)[nH]1 | 6.63%
O=C(O)CCCn1cc(NC(=O)COc2cccc(Cl)c2)cn1 | -6.55%
Cn1cc(S(=O)(=O)NC(c2ccccc2)c2ccccc2)c(=O)n(C)c1=O | -1.67%
COc1cc(C(=O)NCCOC(=O)c2cccc(N(C)C)c2)cc(OC)c1OC | 1.84%
CN(C(=O)C1CCN(c2ncnc3c2nc2n3CCCCC2)CC1)C1CCCCC1 | 5.63%
Cc1ccc(NC(=O)c2cc3ccccc3o2)cc1 | -13.9%
COc1ccc(C2Nc3ccccc3C(=O)N2c2ccc(Cl)cc2)cc1Cn1cc([N+](=O)[O-])cn1 (centres undefined) | -9.63%
COc1cc(OC)c(-n2cc(-c3ccc(Cl)cc3)[nH]c2=O)cc1Cl | -4.07%
CCN1C(=O)N[C@@H](CCc2ccccc2)C(C(=O)OC)=C1C | -17.2%
COC(=O)c1ccccc1NC(=O)CN(Cc1ccc(Cl)cc1)S(C)(=O)=O | -7.02%
O=C(NCc1ccccc1)C(c1cccnc1)N(C(=O)c1csnn1)c1ccc(F)cc1 (centres undefined) | 5.05%

Structure (SMILES) | activity score
COc1cccc2cc(C(C)N(CCCN3CCOCC3)C(=O)Nc3ccc(Cl)cc3)oc12 (centres undefined) | -8.58%
Cc1ccc(NN=Nc2nc3c([nH]2)c(=O)n(C)c(=O)n3C)cc1 | 15.9%
CC(C)=CC(=O)Nc1nnc(-c2ccc(F)cc2)s1 | 24%
CC1C(=O)NC(=O)C1c1ccccc1 (centres undefined) | -10.6%
CC(C)(C)N(Cc1ccccc1)C(=O)COC(=O)CCc1c[nH]c2ccccc12 | 9.29%
CN(C)Cc1c(O)ccc2c(=O)c(-c3ccccc3Cl)coc12 | 8.63%
O=C(C1CCN(c2nnc(-n3cccc3)s2)CC1)N1CCc2ccccc2C1 | 9.11%
CC1(C)C(C=C(Cl)Cl)C1C(=O)N(Cc1ccc(Cl)cc1)C1CCS(=O)(=O)C1 (centres undefined) | -12.2%
O=C(NCCc1ccccc1)C1CCC(Cn2c(=O)c3ccccc3n(Cc3cccnc3)c2=O)CC1 (centres undefined) | -5.99%
Cc1ccc(CNC(=O)CCCNC(=O)c2ccc(Cl)cc2)n1C | -18.6%
O=C1c2ccccc2C(=O)N1Cc1cc(-c2ccccc2Cl)no1 | 16.1%
COc1ccccc1N1CCN(S(=O)(=O)c2ccc3c(c2)NC(=O)CS3)CC1 | 9.75%
N#CCSc1nc2ccc(N3CCOCC3)cc2c(=O)n1CCc1ccccc1 | -15.9%
COc1cccc(CNS(=O)(=O)c2cc3c(cc2C)n(C)c(=O)c(=O)n3C)c1 | -4.51%
CCOc1ccc2sc(NS(=O)(=O)c3ccc(N)cc3)nc2c1 | -8.96%
Cc1ccccc1CN1C[C@@H]2C[C@@H](c3cn(C)nc3-c3ccccc3)N3CCC[C@@]23C1=O | -0.645%
Cc1ccc2nc(SCC(=O)Nc3cccc4ccccc34)nc(=O)n2c1 | -16.5%
Cc1ccccc1N1C(=O)C(Oc2ccc(Cl)cc2)C1CNCC1CCCO1 (centres undefined) | -13.7%
CC1(C)CCSC(/C=C/c2ccccc2)=N1 | 6.99%
O=C(CSc1ccccn1)Nc1nc2c(ccc3ccccc32)s1 | -14.3%
COc1cccc(C(=O)Nc2nnc(S(=O)(=O)N3CCOCC3)s2)c1 | 16.5%
CCCCn1c(N)c(N(CCOC)C(=O)c2cccc(OCc3ccccc3)c2)c(=O)[nH]c1=O | -6.78%
N/C(=N\S(=O)(=O)c1cc(C(F)(F)F)cc(C(F)(F)F)c1)c1cccs1 | 23.1%

Structure (SMILES) | activity score
CCc1c(C)nc2c(OC)cccc2c1Cl | -37.6%
Cc1ccc(OCC(=O)NCCCNC(=O)c2cccnc2)cc1C | 0.135%
CN(C)C(=O)c1ccc(NC(=O)c2ccccc2-c2ccccc2)cc1 | -1.15%
O=C(NCc1ccco1)c1ccc(NS(=O)(=O)c2cccc([N+](=O)[O-])c2)cc1 | -6.5%
CCC(Cc1ccccc1)NC(=O)C1CCCCC1 (centres undefined) | 15.5%
FC(F)(F)c1cc(C(F)(F)F)c2ccc(N3CCN(c4ccccc4)CC3)nc2n1 | -28.1%
CC(C)c1ccc(OCC(O)CN2CCN(c3ccccn3)CC2)cc1 (centres undefined) | -11.9%
O=C(Cc1ccccc1)Nc1c(Cl)ccc2nsnc12 | 16.1%
CCOc1ccc(C2c3[nH]c4ccccc4c3CCN2Cc2cccn2-c2ncccn2)cc1 (centres undefined) | 0.986%
Cc1c(Br)cc(C(=O)N2CCCCCC2)c(C)c1C | -12.8%
Cc1ccc(NS(=O)(=O)c2ccc(C(C)(C)C)cc2)cn1 | -9.91%
CCOc1ccc(S(=O)(=O)NCc2ccc3c(c2)OCO3)cc1C | 12.5%
CC1CC(NC(=O)/C(C#N)=C/c2ccc[nH]2)CC(C)(C)C1 (centres undefined) | -5.8%
CCCC[C@@H]1CN=C(N)N1CCCC | 6.9%
Cc1ccc(NC(=O)C(C)c2cccc(C(=O)c3ccccc3)c2)cc1 (centres undefined) | -5.58%
O=C(c1ccncc1)N1CCN(S(=O)(=O)c2cc(C(F)(F)F)cc(C(F)(F)F)c2)CC1 | 9.96%
Cn1nccc1/C=N\NC(=O)c1ccc(Cl)cc1 | 7.4%
O=c1[nH]cnc(O)c1C(c1ccc(F)cc1)c1c(O)nc[nH]c1=O | -1.62%
CN1CCN(C(=O)C(=O)c2cn(CC(=O)N3CCCC3)c3ccccc23)CC1 | 17%
O=C(O)Cn1c(Cc2ccccc2)nc2ccccc21 | -5.1%
